# Records with an inconclusive call do not appear. Values without a mark were called inactive. The source made the active and inactive calls. Calls come from the whole dose curve; as a rule, active = well fitted curve in the direction sought with a large enough effect; inconclusive = small, poorly fitted or top-dose-only effect, or another doubt; inactive = no such curve, though single readings can be large or run the other way.
# Target: Relaxin receptor 1 (Homo sapiens) (UniProt Q9HBX9)
# Experiment: qHTS Assay for Agonists of the Relaxin Receptor RXFP1: RXFP1 SAR
# Details: HEK293T-RXFP1 cAMP TR-FRET, 30 min; efficacy: stronger effect = higher value
# Text: The relaxin hormone is involved in the variety of biological functions in normal tissues and diseases. The role of relaxin is well-established in female reproduction and parturition, mammary gland and endometrial development, maintenance of myometrial quiescence during pregnancy. Relaxin signaling through its G protein-coupled receptor (GPCR) RXFP1 results in ECM remodeling through regulation of collagen deposition, cell invasiveness, proliferation and overall tissue homeostasis. […] Recombinant human relaxin (rhRlx) is currently being tested in clinical trials as a protective agent in congestive heart failure, in treating severe preeclampsia, and as an anti-fibrotic agent in systemic sclerosis. Upon relaxin binding RXFP1 activation leads to the activation of adenylate cyclase (AC) via Gs. cAMP will activate PKA, which phosphorylates many signaling proteins. Thus, detection of cAMP increase is an easy and reliable indication of relaxin receptor activation. To screen for agonists of the relaxin receptor, a HEK293T cell line stably transfected with RXFP1 was used. RXFP1 activation was assayed by changes in cAMP levels as detected with a time-resolved fluorescence energy transfer (TR-FRET) cAMP detection kit. NIH Chemical Genomics Center [NCGC] NIH Molecular Libraries Probe Production Centers Network [MLPCN] MLPCN Grant: R03 MH085705-01A1 Assay Submitter (PI): Alexander Agoulnik
# This is a cell-based assay for cAMP second messenger response to screen for agonists of the RXFP1 receptor. The assay was conducted in the presence of a PDE4 inhibitor (Ro 20174). The cells were lysed and the cAMP levels were measured with a TR-FRET cAMP kit. Presence of cAMP in the cell lysate disrupts binding between the cryptate-labeled anti-cAMP and d2-labeled cAMP pair, leading to a decrease in the TR-FRET signal. Data were normalized to the controls for basal activity (buffer only) and 100% activity (29 nM porcine relaxin). The EC50 values were determined from concentration-response data modeled with the standard Hill equation 1536-well assay protocol for the HEK293 RXFP1 cAMP assay: (1) Add 3 ul HEK293 RXFP1 cell culture. 2000 cells/well in DMEM/F12, 10% FBS, 1x Pen/Strep (dispensed offline with MultiDrop Combi). (2) Incubate 16-24 hr at 37C, 5% CO2. (3) Add 1 ul 400uM Ro20174 in DPBS, 0.05% BSA, 0.005% Tween 20. (3) Add 23 nl compounds in DMSO solution. Final concentration was 0.5 - 58 uM. (4) Incubate 30 min at 37C, 5% CO2. (5) Add 1 ul cAMP-d2 in lysis buffer (HTRF cAMP HiRange kit, CisBio). (6) Add 1 ul anti-cAMP antibody-cryptate in lysis buffer (HTRF cAMP HiRange kit, CisBio). (7) Incubate 30 min at room temperature. (6) Detect the assay plate in a ViewLux plate reader (PerkinElmer) with Ex=320 nm, Em1=615 nm and Em2=665 nm. Keywords: relaxin, RXFP1, RXFP2, G-protein coupled receptor, cAMP, agonist, high throughput screening, MLSMR, MLSCN, NIH Roadmap, qHTS and NCGC
# Relaxin receptor 1 (Homo sapiens), sequence (Q9HBX9 whole entry, looked up): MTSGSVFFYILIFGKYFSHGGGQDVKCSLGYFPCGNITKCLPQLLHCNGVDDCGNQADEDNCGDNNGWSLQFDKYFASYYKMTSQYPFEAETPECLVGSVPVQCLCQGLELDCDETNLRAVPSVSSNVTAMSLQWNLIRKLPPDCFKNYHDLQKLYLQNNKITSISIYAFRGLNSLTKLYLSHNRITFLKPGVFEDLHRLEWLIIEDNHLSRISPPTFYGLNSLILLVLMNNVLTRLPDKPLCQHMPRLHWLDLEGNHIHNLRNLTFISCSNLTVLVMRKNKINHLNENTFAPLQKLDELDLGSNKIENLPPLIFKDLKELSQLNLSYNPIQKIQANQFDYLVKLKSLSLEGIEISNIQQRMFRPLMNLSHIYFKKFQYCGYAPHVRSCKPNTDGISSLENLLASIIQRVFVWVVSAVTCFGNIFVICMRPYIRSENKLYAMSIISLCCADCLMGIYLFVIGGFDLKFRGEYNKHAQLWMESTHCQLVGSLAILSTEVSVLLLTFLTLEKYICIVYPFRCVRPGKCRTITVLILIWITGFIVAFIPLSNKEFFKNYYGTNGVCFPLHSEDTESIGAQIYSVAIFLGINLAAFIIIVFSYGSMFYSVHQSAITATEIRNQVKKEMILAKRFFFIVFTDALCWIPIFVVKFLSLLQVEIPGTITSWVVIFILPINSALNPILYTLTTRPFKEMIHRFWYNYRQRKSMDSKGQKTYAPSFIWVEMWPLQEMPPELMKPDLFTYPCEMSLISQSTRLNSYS
Compound,efficacy,Potency
COc1ccccc1C(=O)N(C)c1ccccc1C(=O)N(C)c1cccc(C(F)(F)F)c1,0.957%,
CCCCOc1ccccc1C(=O)Nc1ccccc1C(=O)Nc1cccc(S(=O)(=O)C(F)(F)F)c1,,47.1 nM (active)
CCOc1ccccc1C(=O)Nc1sccc1C(=O)Nc1cccc(S(=O)(=O)C(F)(F)F)c1,,2360 nM (active)
COc1ccccc1C(=O)Nc1ccccc1C(=O)Nc1cccc(C(F)(F)F)c1,,334 nM (active)
CCOc1ccccc1C(=O)NCCC(=O)Nc1cccc(S(=O)(=O)C(F)(F)F)c1,,4710 nM (active)
O=C(Nc1cccc([N+](=O)[O-])c1)c1ccccc1NC(=O)C1CCCCC1,,5930 nM (active)
CC(C)(C)c1cccc(NC(=O)c2ccccc2NC(=O)C2CCCCC2)c1,,2650 nM (active)
Cc1ccccc1C(=O)Nc1ccccc1C(=O)Nc1cccc(C(F)(F)F)c1,,4200 nM (active)
CCOc1ccccc1-c1nc2c(C(=O)Nc3cccc(S(=O)(=O)C(F)(F)F)c3)cccc2[nH]1,4.9%,
O=C(Nc1cccc(Br)c1)c1ccccc1NC(=O)C1CCCCC1,,2650 nM (active)
COc1cccc(C(=O)Nc2ccccc2C(=O)Nc2cccc(C(F)(F)F)c2)c1,,1880 nM (active)
COc1ccccc1C(=O)Nc1ccccc1C(=O)Nc1cccc(SC(F)(F)F)c1,,297 nM (active)
O=C(Cc1ccccc1)Nc1ccccc1C(=O)Nc1cccc(C(F)(F)F)c1,,8380 nM (active)
O=C(NCc1cccc(C(F)(F)F)c1)c1ccccc1NC(=O)C1CCCCC1,4.71%,
COc1ccc(C(=O)Nc2ccccc2C(=O)Nc2cccc(C(F)(F)F)c2)cc1,,9400 nM (active)
COc1ccccc1C(=O)N(C)c1ccccc1C(=O)Nc1cccc(C(F)(F)F)c1,-2.4%,
O=C(Nc1cccc(Cl)c1)c1ccccc1NC(=O)C1CCCCC1,,3340 nM (active)
O=C(Nc1cccc(C(F)(F)F)c1)c1ccccc1NC(=O)c1ccccc1OC(F)(F)F,,1180 nM (active)
O=C(Nc1cccc(SC(F)(F)F)c1)c1ccccc1NC(=O)C1CCCCC1,,1880 nM (active)
CSc1cccc(NC(=O)c2ccccc2NC(=O)C2CCCCC2)c1,,5290 nM (active)

Compound,efficacy,Potency
COc1ccccc1-c1ccccc1C(=O)Nc1cccc(C(F)(F)F)c1,-3.31%,
O=C(NCc1ccco1)c1ccccc1NC(=O)c1ccccc1NC(=O)C1CCCCC1,,9400 nM (active)
CCOc1ccccc1C(=O)Nc1ccccc1C(=O)Nc1cccc(C(F)(F)F)c1,,265 nM (active)
O=C(Nc1cccc(C(F)(F)F)c1)c1ccccc1NC(=O)C1CCC1,,2970 nM (active)
COc1ccccc1Nc1ccccc1C(=O)Nc1cccc(C(F)(F)F)c1,,4710 nM (active)
COc1ccccc1C(=O)Nc1cccc(C(=O)Nc2cccc(C(F)(F)F)c2)c1,1.37%,
O=C(Nc1cccc(S(=O)(=O)C(F)(F)F)c1)c1ccccc1NC(=O)C1CCCCC1,,1060 nM (active)
COc1ccccc1C(=O)Nc1ccccc1C(=O)Nc1cccc(S(=O)(=O)C(F)(F)F)c1,,188 nM (active)
COCCOc1ccccc1C(=O)Nc1ccccc1C(=O)Nc1cccc(C(F)(F)F)c1,,747 nM (active)
O=C(Nc1cccc(F)c1)c1ccccc1NC(=O)C1CCCCC1,,13300 nM (active)
O=C(Nc1cccc(-c2ccccc2C(F)(F)F)c1)c1ccccc1NC(=O)C1CCCCC1,,2650 nM (active)
O=C(Nc1cccc(-c2cccc(C(F)(F)F)c2)c1)c1ccccc1NC(=O)C1CCCCC1,15%,
CCOc1ccccc1C(=O)Nc1ccccc1CNc1cccc(S(=O)(=O)C(F)(F)F)c1,,2650 nM (active)
CCOc1ccccc1C(=O)Nc1cccnc1C(=O)Nc1cccc(S(=O)(=O)C(F)(F)F)c1,,4710 nM (active)
O=C(Nc1cccc(C(F)(F)F)c1)c1ccccc1NC(=O)C1CCCCC1,,1880 nM (active)
CCC(CC)C(=O)Nc1ccccc1C(=O)Nc1cccc(C(F)(F)F)c1,,5290 nM (active)
O=C(Nc1ccccc1C(=O)Nc1cccc(C(F)(F)F)c1)c1ccccc1,,1330 nM (active)
COc1cccc(OC)c1C(=O)Nc1ccccc1C(=O)Nc1cccc(C(F)(F)F)c1,,7470 nM (active)
O=C(Nc1cccc(C(F)(F)F)c1)c1ccccc1NC(=O)C1CCCCCC1,,2110 nM (active)
O=C(Nc1cccc(C(F)(F)F)c1)c1ccccc1NC(=O)C1CC1,,8380 nM (active)
